Results on 15 targets are retold here after the supplement of paper PMC10849652.

Targets with a hit are over-represented here; the source holds about 7,900 in all. About 0.6% of all pairs of compound and target were hits. Values without a mark were called inactive.

What all share (assay): log2 fold change, soluble protein after heating vs DMSO (PISA); higher = thermal stabilisation; K562 cells, 10 uM, 30 min; active = over 0.2 and 3.5 SD of the protein, either way, in both replicates (recomputed)
Compound in one experiment: CN1CCN(CCOc2cc(OC3CCOCC3)c3c(Nc4c(Cl)ccc5c4OCO5)ncnc3c2)CC1 [saracatinib]
A digest of the protocol: (§1)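 K562 cells at 2×10^6 cells/mL were given 10 μM compound for 30 min. Aliquots then went through 3 min of heating across 48°C-58°C, were pooled, and were extracted in PBS with 0.5% NP-40 at 4°C, and the supernatant after 21,000xg for 90 min was quantified by TMTpro 16plex LC-MS/MS with channel sums equalised. Thermal stability relative to control samples, from duplicates, is given as log2 fold change.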

Compound in another experiment: CN1CCN(c2nc(C3=C(c4c[nH]c5ccccc45)C(=O)NC3=O)c3ccccc3n2)CC1 [sotrastaurin]
Put shortly: as §1

Compound in another experiment: CN1CC[C@H](c2c(O)cc(O)c3c(=O)cc(-c4ccccc4Cl)oc23)[C@H](O)C1 [alvocidib]
Put shortly: as §1

Compound in the next experiment: CN1CCc2c(c3ccccc3n2Cc2ccc(C(=O)NO)cc2)C1 [Tubastatin A]
A digest of the protocol: as §1

Compound in experiment [1]: CNC(=O)C1=CC=CC=C1NC2=NC(=NC=C2Cl)NC3=C(C=C(C=C3)N4CCOCC4)OC
A digest of the protocol:
as §1

Compound in the next experiment: CNC(=O)c1ccc(Nc2ncc(C(F)(F)F)c(NCc3nccnc3N(C)S(C)(=O)=O)n2)cc1 [defactinib]
A digest of the protocol:
as §1

Compound in another experiment: CNCc1ccc(-c2[nH]c3cc(F)cc4c3c2CCNC4=O)cc1 [rucaparib]
A digest of the protocol: as §1

Compound in experiment [2]: CNc1nc(-c2ccc3c(N)n[nH]c3c2)cc(N2C[C@@H](C(=O)NC3CCCCC3)CC[C@H]2C)n1
A digest of the protocol:
as §1

Compound in another experiment: COC(=O)N[C@@H](C)CNc1nccc(-c2cn(C(C)C)nc2-c2cc(Cl)cc(NS(C)(=O)=O)c2F)n1 [encorafenib]
Put shortly: as §1

Compound in experiment [3]: COC(=O)[C@H](CCSC)NC(=O)C1=C(C=C(C=C1)NC[C@H](CS)N)C2=CC=CC=C2
A digest of the protocol: as §1

UniProt P50336, sequence (P50336 whole entry, looked up): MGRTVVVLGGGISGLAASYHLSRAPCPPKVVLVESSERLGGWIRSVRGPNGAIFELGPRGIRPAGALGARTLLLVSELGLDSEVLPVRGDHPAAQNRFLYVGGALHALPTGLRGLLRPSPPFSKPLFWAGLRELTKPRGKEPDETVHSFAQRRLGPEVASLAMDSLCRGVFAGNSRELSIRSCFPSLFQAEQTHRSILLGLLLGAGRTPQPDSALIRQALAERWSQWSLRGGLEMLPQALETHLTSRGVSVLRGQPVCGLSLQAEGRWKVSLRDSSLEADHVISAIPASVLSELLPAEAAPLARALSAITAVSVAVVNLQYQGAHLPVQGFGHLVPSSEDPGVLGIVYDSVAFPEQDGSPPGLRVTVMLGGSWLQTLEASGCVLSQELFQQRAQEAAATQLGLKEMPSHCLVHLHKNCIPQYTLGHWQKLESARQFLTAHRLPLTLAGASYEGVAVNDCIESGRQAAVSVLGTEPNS
UniProt Q9UG56, sequence (Q9UG56 whole entry, looked up): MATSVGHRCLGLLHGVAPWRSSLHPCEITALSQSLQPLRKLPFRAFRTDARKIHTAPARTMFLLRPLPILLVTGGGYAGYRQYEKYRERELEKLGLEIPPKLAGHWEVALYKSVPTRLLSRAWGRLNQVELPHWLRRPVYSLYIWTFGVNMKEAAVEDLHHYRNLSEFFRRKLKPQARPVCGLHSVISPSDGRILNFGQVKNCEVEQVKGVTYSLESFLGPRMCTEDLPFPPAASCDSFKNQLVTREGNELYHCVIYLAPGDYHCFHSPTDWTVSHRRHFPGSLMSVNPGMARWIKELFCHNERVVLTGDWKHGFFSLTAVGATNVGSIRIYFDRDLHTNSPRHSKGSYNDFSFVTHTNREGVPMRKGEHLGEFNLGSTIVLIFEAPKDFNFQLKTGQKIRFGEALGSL
UniProt O00233, sequence (O00233 whole entry, looked up): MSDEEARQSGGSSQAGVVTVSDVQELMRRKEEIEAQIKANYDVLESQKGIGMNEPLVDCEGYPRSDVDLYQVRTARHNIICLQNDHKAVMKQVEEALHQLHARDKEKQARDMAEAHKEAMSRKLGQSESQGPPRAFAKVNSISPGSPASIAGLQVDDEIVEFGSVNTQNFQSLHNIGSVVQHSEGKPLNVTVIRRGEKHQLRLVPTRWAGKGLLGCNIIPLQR
UniProt O00231, sequence (O00231 whole entry, looked up): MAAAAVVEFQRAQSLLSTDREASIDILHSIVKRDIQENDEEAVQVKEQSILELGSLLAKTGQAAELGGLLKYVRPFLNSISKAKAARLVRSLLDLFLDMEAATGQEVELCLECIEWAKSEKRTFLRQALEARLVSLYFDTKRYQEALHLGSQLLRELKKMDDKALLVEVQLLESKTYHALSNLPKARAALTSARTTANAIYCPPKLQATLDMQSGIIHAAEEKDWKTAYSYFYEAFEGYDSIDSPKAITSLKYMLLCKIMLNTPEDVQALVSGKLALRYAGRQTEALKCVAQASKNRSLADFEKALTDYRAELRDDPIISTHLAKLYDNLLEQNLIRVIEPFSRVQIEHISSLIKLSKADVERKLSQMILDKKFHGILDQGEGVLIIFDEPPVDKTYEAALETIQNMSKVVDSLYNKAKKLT
UniProt Q15365, sequence (Q15365 whole entry, looked up): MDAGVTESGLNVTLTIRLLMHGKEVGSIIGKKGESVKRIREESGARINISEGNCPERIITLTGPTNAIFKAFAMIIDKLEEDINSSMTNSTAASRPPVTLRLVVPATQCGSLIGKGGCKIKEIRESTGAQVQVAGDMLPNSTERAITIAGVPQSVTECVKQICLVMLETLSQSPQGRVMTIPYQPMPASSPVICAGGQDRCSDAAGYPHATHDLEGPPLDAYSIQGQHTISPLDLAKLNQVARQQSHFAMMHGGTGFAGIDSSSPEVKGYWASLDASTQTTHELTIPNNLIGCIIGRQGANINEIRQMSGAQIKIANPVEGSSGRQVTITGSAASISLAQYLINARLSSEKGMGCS
UniProt Q8IWE5, sequence (Q8IWE5 whole entry, looked up): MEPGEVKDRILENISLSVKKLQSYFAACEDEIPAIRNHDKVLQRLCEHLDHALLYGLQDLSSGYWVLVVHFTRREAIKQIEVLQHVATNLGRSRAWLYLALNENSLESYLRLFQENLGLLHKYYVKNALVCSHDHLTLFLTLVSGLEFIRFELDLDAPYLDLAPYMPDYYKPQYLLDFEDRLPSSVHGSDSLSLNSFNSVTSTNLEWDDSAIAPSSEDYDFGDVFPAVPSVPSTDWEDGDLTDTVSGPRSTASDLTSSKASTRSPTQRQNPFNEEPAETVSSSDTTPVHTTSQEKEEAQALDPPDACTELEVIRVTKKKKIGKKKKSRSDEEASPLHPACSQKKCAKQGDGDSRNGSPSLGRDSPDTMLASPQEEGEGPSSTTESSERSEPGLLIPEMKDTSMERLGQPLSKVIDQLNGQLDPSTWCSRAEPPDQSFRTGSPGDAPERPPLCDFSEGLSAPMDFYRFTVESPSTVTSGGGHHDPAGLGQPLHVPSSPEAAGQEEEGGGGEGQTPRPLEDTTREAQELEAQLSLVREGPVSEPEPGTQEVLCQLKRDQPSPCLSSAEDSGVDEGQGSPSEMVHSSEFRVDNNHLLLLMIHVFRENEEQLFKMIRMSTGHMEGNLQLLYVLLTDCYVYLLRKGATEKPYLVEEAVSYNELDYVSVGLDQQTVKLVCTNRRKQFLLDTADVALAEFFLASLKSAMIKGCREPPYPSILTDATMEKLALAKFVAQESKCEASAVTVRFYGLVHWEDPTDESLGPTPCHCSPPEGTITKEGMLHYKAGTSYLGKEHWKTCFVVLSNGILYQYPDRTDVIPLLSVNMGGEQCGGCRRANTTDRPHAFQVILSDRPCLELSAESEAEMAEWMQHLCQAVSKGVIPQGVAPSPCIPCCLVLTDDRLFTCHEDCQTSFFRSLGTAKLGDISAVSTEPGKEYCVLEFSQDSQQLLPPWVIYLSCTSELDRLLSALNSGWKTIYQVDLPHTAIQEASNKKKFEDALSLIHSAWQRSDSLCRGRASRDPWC
UniProt Q9Y2I7, sequence (Q9Y2I7 whole entry, looked up): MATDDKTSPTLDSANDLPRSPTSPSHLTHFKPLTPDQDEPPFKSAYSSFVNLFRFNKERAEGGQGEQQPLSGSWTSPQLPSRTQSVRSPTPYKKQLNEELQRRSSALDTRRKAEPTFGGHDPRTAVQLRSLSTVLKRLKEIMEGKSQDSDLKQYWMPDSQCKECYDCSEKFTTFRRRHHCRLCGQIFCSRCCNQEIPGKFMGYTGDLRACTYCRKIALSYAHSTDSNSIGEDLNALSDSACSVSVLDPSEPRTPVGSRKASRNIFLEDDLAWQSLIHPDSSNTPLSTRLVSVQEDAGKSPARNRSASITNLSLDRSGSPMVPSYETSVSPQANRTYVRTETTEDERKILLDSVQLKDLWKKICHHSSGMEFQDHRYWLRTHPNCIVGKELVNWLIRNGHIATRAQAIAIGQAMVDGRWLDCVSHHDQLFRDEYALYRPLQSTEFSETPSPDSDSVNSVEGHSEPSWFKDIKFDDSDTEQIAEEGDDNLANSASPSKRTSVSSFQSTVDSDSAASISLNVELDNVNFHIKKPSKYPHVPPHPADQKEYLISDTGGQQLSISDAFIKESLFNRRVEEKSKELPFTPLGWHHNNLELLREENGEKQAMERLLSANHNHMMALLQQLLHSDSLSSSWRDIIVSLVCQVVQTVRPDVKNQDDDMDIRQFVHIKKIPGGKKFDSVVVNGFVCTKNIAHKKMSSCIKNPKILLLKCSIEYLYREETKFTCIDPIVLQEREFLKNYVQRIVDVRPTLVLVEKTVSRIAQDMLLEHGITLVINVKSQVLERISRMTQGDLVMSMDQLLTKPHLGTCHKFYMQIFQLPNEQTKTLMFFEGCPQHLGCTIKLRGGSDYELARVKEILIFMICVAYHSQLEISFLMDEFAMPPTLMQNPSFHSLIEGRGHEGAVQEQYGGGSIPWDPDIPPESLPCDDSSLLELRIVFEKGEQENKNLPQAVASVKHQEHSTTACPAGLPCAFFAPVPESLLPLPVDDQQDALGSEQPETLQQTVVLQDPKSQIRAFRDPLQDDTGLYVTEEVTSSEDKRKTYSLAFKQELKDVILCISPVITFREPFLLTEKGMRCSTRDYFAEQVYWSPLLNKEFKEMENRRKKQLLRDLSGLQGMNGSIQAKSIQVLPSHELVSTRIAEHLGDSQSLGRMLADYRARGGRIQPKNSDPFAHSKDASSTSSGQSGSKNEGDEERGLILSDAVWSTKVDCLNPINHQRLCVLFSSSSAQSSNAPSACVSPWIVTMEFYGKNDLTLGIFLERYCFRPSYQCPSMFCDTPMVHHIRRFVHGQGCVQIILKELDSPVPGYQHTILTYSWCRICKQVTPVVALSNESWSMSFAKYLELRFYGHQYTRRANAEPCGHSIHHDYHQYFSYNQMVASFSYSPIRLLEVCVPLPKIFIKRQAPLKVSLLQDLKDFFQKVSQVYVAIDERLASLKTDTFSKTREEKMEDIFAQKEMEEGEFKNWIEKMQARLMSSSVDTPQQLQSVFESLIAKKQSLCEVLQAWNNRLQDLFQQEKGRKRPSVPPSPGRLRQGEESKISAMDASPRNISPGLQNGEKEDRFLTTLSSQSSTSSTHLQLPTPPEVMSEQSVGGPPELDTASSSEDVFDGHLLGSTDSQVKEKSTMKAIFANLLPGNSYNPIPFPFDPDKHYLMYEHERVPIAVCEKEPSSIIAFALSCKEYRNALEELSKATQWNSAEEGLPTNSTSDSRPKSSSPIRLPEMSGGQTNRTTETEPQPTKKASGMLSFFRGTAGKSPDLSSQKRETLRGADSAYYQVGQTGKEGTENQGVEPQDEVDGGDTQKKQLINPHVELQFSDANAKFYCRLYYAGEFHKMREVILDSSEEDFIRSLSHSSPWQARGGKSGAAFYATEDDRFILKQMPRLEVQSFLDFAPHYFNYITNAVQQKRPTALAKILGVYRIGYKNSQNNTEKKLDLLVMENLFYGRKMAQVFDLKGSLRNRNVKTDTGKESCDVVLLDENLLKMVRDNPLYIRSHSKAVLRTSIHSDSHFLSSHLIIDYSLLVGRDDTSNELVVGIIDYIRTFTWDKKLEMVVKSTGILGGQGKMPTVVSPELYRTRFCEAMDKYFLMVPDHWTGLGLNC

Regarding PSMD9 (UniProt O00233), the log2 fold change is -0.022 in the experiment with saracatinib; 0.001 in the experiment with sotrastaurin; -0.012 with alvocidib; 0.002 in the experiment with Tubastatin A; -0.016 in experiment [1]; -0.034 in the experiment with defactinib. Moreover, the log2 fold change in the experiment with rucaparib was -0.004; in experiment [2], -0.031; in the experiment with encorafenib it was -0.023; in experiment [3], 0.005.

Turning to PSMD6 (UniProt Q15008), the log2 fold change in the experiment with saracatinib is -0.044; with sotrastaurin it was -0.035; with alvocidib, 0.056; in the experiment with Tubastatin A, 0.025; in experiment [1], 0.013; with defactinib it was 0.046. Besides, the log2 fold change was 0.051 in the experiment with rucaparib, 0.062 in [2], 0.056 with encorafenib and -0.021 in experiment [3].

Regarding PDCD6 (UniProt O75340), the log2 fold change in the experiment with saracatinib is 0.038; in the experiment with sotrastaurin, -0.014; with alvocidib it was -0.003; with Tubastatin A it was 0.001; in experiment [1] it was 0.026; in the experiment with defactinib it was -0.017. Also, the log2 fold change with rucaparib was -0.048; in [2] it was -0.153; with encorafenib it was 0.002; in [3], 0.004.

Regarding PCNT (UniProt O95613), the log2 fold change with saracatinib was -0.06; with sotrastaurin it was 0.115; with alvocidib, 0.067; with Tubastatin A, -0.069; in [1] it was -0.098; in the experiment with defactinib, 0.154. The log2 fold change with rucaparib was -0.116; in experiment [2] it was 0.019; in the experiment with encorafenib, 0.037; in [3], 0.091.

Regarding PHAX (UniProt Q9H814), the log2 fold change was 0.013 with saracatinib; 0.001 with sotrastaurin; -0.15 in the experiment with alvocidib; 0.003 in the experiment with Tubastatin A; -0.028 in [1]; -0.138 with defactinib. The log2 fold change in the experiment with rucaparib was -0.031; in experiment [2], -0.037; in the experiment with encorafenib, -0.034; in experiment [3], 0.037.

On to PGM3 isoform 4 (UniProt O95394), for which the log2 fold change was -0.028 with saracatinib; -0.018 in the experiment with sotrastaurin; -0.062 with alvocidib; 0.03 in the experiment with Tubastatin A; -0.011 in experiment [1]; -0.019 in the experiment with defactinib. Further, the log2 fold change with rucaparib is -0.013; in experiment [2], 0.067; in the experiment with encorafenib, 0.024; in [3], -0.022.

In the case of PIKFYVE (UniProt Q9Y2I7), the log2 fold change with saracatinib is -0.001; with sotrastaurin, -0.081; with alvocidib, -0.175; with Tubastatin A, -0.032; in experiment [1] it was 0.009; with defactinib, -0.033. Also, the log2 fold change was 0.068 with rucaparib, -0.106 in [2], 0.099 with encorafenib and -0.025 in [3].

Take PELO (UniProt Q9BRX2): the log2 fold change with saracatinib was -0.079; with sotrastaurin it was -0.218; with alvocidib, -0.066; with Tubastatin A, 0.121; in experiment [1], -0.122; in the experiment with defactinib, -0.058. The log2 fold change with rucaparib is 0.299; in experiment [2], 0.148; with encorafenib it was 0.137; in experiment [3], 0.061.

As for PPOX (UniProt P50336), the log2 fold change with saracatinib is -0.087; in the experiment with sotrastaurin, 0.02; with alvocidib, -0.049; with Tubastatin A, -0.045; in experiment [1], 0.534 (active); in the experiment with defactinib it was -0.07. Moreover, the log2 fold change with rucaparib was -0.059; in experiment [2], 0.274; with encorafenib, -0.018; in [3], -0.01.

For the target PLCG1 isoform 2 (UniProt P19174), the log2 fold change in the experiment with saracatinib is -0.131; with sotrastaurin, -0.005; with alvocidib, -0.007; in the experiment with Tubastatin A, 0.1; in experiment [1] it was -0.048; in the experiment with defactinib it was -0.128. Further, the log2 fold change with rucaparib was 0.088; in [2], 0.054; in the experiment with encorafenib, 0.012; in experiment [3], -0.007.

Turning to PSMD11 (UniProt O00231), the log2 fold change is -0.065 with saracatinib; -0.051 with sotrastaurin; 0.051 with alvocidib; 0.077 with Tubastatin A; 0.013 in experiment [1]; 0.059 with defactinib. Besides, the log2 fold change with rucaparib was 0.039; in [2], 0.041; in the experiment with encorafenib it was 0.042; in experiment [3], -0.05.

Consider PPIL1 (UniProt Q9Y3C6), for which the log2 fold change is -0.007 with saracatinib; -0.088 with sotrastaurin; 0.096 with alvocidib; -0.016 with Tubastatin A; 0.042 in experiment [1]; 0.09 with defactinib. For the same target, the log2 fold change is 0.056 with rucaparib, -0.062 in experiment [2], 0.052 with encorafenib and -0.042 in experiment [3].

For the target PLEKHM2 (UniProt Q8IWE5), the log2 fold change in the experiment with saracatinib was -0.002; in the experiment with sotrastaurin, -0.047; in the experiment with alvocidib, -0.119; with Tubastatin A it was 0.029; in [1], -0.215; in the experiment with defactinib it was -0.054. In addition, the log2 fold change with rucaparib is -0.087; in [2] it was -0.019; with encorafenib, 0.058; in experiment [3], -0.014.

Turning to PISD (UniProt Q9UG56), the log2 fold change was -0.095 in the experiment with saracatinib; 0.061 with sotrastaurin; 0 with alvocidib; 0.019 with Tubastatin A; 0.026 in experiment [1]; -0.054 with defactinib. Besides, the log2 fold change with rucaparib is 0.06; in experiment [2], 0.252 (active); with encorafenib, 0.063; in experiment [3] it was 0.028.

With PCBP1 (UniProt Q15365), the log2 fold change in the experiment with saracatinib was 0.009; with sotrastaurin it was -0.073; with alvocidib, -0.119; with Tubastatin A it was 0.013; in experiment [1] it was -0.015; in the experiment with defactinib, -0.151. For the same target, the log2 fold change with rucaparib is -0.015; in experiment [2], 0.03; in the experiment with encorafenib it was 0.052; in experiment [3] it was -0.034.
